According to PubChem BioAssay AID1159580 (chemical genetic matrix, 2015):
In all, about 5,500 compounds went through this assay and about 2,000 (36%) were called active. Another 18% or so got no clear call; they are omitted. Cut-off read from the data, not from the text of the source: active = normalized growth mostly below about 0.91 (no sharp cut-off); inconclusive = no clear call, values can overlap the other calls; inactive = mostly above about 0.92. The list shows a part of the results.

Test: chemical genetic growth profiling, strain panel (AID 1159580);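 note: tested at 20 µM; growth read once vehicle control cultures reached saturation at 30 °C; 1 = growth at the plate median or of vehicle wells; lower values mean less growth of the strain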
Details: growth OD

Measured: normalized growth

COc1ccc2c(c1)[nH]c1c(C)nccc12
inactive: S. cerevisiae deletion strains, locus YJR075W, strain HOC1, active compounds read low 1.02 | S. cerevisiae deletion strains, locus YKL009W, strain mrt4, active compounds read low 0.954 | S. cerevisiae deletion strains, locus YKL068W, active compounds read low 0.978 | S. cerevisiae deletion strains, locus YKL085W, strain MDH1 (second series), active compounds read low 0.979 | S. cerevisiae deletion strains, locus YKL085W, strain MDH1, active compounds read low 0.979 | S. cerevisiae deletion strains, locus YKL160W, strain elf1, active compounds read low 0.996 | S. cerevisiae deletion strains, locus YKL190W, strain CNB1, active compounds read low 1.01 | S. cerevisiae deletion strains, locus YKR001C, strain vps1, active compounds read low 0.962 | S. cerevisiae deletion strains, locus YKR026C, strain gcn3, active compounds read low 0.978 | S. cerevisiae deletion strains, locus YKR091W, strain srl3, active compounds read low 0.996 | S. cerevisiae deletion strains, locus YLL001W, strain dnm1, active compounds read low 0.987 | S. cerevisiae deletion strains, locus YLL026W, active compounds read low 0.993 | S. cerevisiae deletion strains, locus YLL041C, strain sdh2, active compounds read low 0.993 | S. cerevisiae deletion strains, locus YLR027C, strain aat2, active compounds read low 0.992 | S. cerevisiae deletion strains, locus YLR039C, strain RIC1, active compounds read low 1.22 | S. cerevisiae deletion strains, locus YLR058C, strain SHM2, active compounds read low 1.01 | S. cerevisiae deletion strains, locus YLR102C, strain apc9, active compounds read low 0.981 | S. cerevisiae deletion strains, locus YLR113W, strain HOG1, active compounds read low 1 | S. cerevisiae deletion strains, locus YLR221C, strain rsa3, active compounds read low 0.995 | S. cerevisiae deletion strains, locus YLR258W, strain gsy2, active compounds read low 0.995 | S. cerevisiae deletion strains, locus YLR262C, strain YPT6 (second series), active compounds read low 1.03 | S. cerevisiae deletion strains, locus YLR262C, strain YPT6, active compounds read low 1.21 | S. cerevisiae deletion strains, locus YLR268W, strain sec22, active compounds read low 1 | S. cerevisiae deletion strains, locus YLR320W, strain mms22, active compounds read low 1 | S. cerevisiae deletion strains, locus YLR330W, strain CHS5, active compounds read low 0.997 | S. cerevisiae deletion strains, locus YLR342W, strain FKS1 (second series), active compounds read low 1.02 | S. cerevisiae deletion strains, locus YLR342W, strain FKS1, active compounds read low 1 | S. cerevisiae deletion strains, locus YLR357W, strain rsc2, active compounds read low 0.978 | S. cerevisiae deletion strains, locus YLR370C, strain arc18, active compounds read low 1 | S. cerevisiae deletion strains, locus YLR371W, strain rom2, active compounds read low 0.979 | S. cerevisiae deletion strains, locus YLR384C, strain iki3, active compounds read low 0.999 | S. cerevisiae deletion strains, locus YLR418C, strain cdc73, active compounds read low 1.03 | S. cerevisiae deletion strains, locus YML016C, strain PPZ1, active compounds read low 1.01 | S. cerevisiae deletion strains, locus YML032C, strain rad52, active compounds read low 0.926 | S. cerevisiae deletion strains, locus YML120C, strain ndi1, active compounds read low 1 | S. cerevisiae deletion strains, locus YML124C, strain tub3, active compounds read low 0.982 | S. cerevisiae deletion strains, locus YMR058W, strain fet3, active compounds read low 0.983 | S. cerevisiae deletion strains, locus YMR078C, strain ctf18, active compounds read low 0.976 | S. cerevisiae deletion strains, locus YMR125W, strain sto1, active compounds read low 0.975 | S. cerevisiae deletion strains, locus YMR129W, active compounds read low 0.988 | S. cerevisiae deletion strains, locus YMR205C, strain PFK2, active compounds read low 0.999 | S. cerevisiae deletion strains, locus YMR223W, strain ubp8, active compounds read low 0.962 | S. cerevisiae deletion strains, locus YMR231W, strain pep5, active compounds read low 1.01 | S. cerevisiae deletion strains, locus YMR263W, strain SAP30, active compounds read low 1.01 | S. cerevisiae deletion strains, locus YMR307W, strain GAS1, active compounds read low 1.12 | S. cerevisiae deletion strains, locus YNL067W, strain RPL9B, active compounds read low 0.971 | S. cerevisiae deletion strains, locus YNL071W, strain lat1, active compounds read low 0.991 | S. cerevisiae deletion strains, locus YNL128W, strain TEP1, active compounds read low 1.03 | S. cerevisiae deletion strains, locus YNL153C, strain GIM3, active compounds read low 1.02 | S. cerevisiae deletion strains, locus YNL183C, strain NPR1, active compounds read low 0.982 | S. cerevisiae deletion strains, locus YNL209W, strain ssb2, active compounds read low 0.996 | S. cerevisiae deletion strains, locus YNL233W, strain BNI4, active compounds read low 1.01 | S. cerevisiae deletion strains, locus YNL248C, strain rpa49, active compounds read low 0.966 | S. cerevisiae deletion strains, locus YNL250W, strain rad50, active compounds read low 0.986 | S. cerevisiae deletion strains, locus YNL271C, strain bni1, active compounds read low 0.991 | S. cerevisiae deletion strains, locus YNL298W, strain CLA4, active compounds read low 0.968 | S. cerevisiae deletion strains, locus YNL307C, strain MCK1, active compounds read low 0.967 | S. cerevisiae deletion strains, locus YNL322C, strain KRE1 (second series), active compounds read low 1 | S. cerevisiae deletion strains, locus YNL322C, strain KRE1, active compounds read low 1.01 | S. cerevisiae deletion strains, locus YNR049C, strain mso1, active compounds read low 0.997 | S. cerevisiae deletion strains, locus YNR052C, strain pop2, active compounds read low 0.961 | S. cerevisiae deletion strains, locus YOL006C, strain TOP1, active compounds read low 0.963 | S. cerevisiae deletion strains, locus YOL012C, strain htz1 1.03 | S. cerevisiae deletion strains, locus YOL147C, strain pex11, active compounds read low 0.984 | S. cerevisiae deletion strains, locus YOR001W, strain rrp6, active compounds read low 1.02 | S. cerevisiae deletion strains, locus YOR061W, strain CKA2, active compounds read low 1.04 | S. cerevisiae deletion strains, locus YOR069W, strain VPS5, active compounds read low 1 | S. cerevisiae deletion strains, locus YOR070C, strain gyp1, active compounds read low 0.995 | S. cerevisiae deletion strains, locus YOR080W, strain dia2, active compounds read low 1.01 | S. cerevisiae deletion strains, locus YOR083W, strain WHI5, active compounds read low 0.996 | S. cerevisiae deletion strains, locus YOR106W, strain vam3, active compounds read low 0.983 | S. cerevisiae deletion strains, locus YOR136W, strain idh2, active compounds read low 0.971 | S. cerevisiae deletion strains, locus YOR144C, strain elg1, active compounds read low 0.988 | S. cerevisiae deletion strains, locus YOR184W, strain ser1, active compounds read low 0.953 | S. cerevisiae deletion strains, locus YOR231W, strain MKK1, active compounds read low 1 | S. cerevisiae deletion strains, locus YOR265W, strain rbl2, active compounds read low 0.996 | S. cerevisiae deletion strains, locus YOR270C, strain vph1, active compounds read low 0.974 | S. cerevisiae deletion strains, locus YOR290C, strain snf2, active compounds read low 0.99 | S. cerevisiae deletion strains, locus YOR316C, strain cot1, active compounds read low 0.985 | S. cerevisiae deletion strains, locus YPL051W, strain arl3, active compounds read low 0.986 | S. cerevisiae deletion strains, locus YPL055C, strain LGE1, active compounds read low 1.02 | S. cerevisiae deletion strains, locus YPL078C, strain atp4, active compounds read low 0.995 | S. cerevisiae deletion strains, locus YPL106C, strain sse1, active compounds read low 0.972 | S. cerevisiae deletion strains, locus YPL240C, strain hsp82, active compounds read low 0.981 | S. cerevisiae deletion strains, locus YPL241C, strain CIN2, active compounds read low 1.01 | S. cerevisiae deletion strains, locus YPL256C, strain CLN2, active compounds read low 1.01 | S. cerevisiae deletion strains, locus YPR119W, strain clb2, active compounds read low 0.988 | S. cerevisiae deletion strains, locus YPR141C, strain kar3, active compounds read low 0.979 | S. cerevisiae deletion strains, locus YPR163C, strain tif3, active compounds read low 0.975 | S. cerevisiae deletion strains, locus YPR167C, strain met16, active compounds read low 1 | S. cerevisiae deletion strains, strain wtn01, active compounds read low 0.998 | S. cerevisiae strains, strain wild type, active compounds read low 0.998
